Seven compounds from PubChem BioAssay (Tox21) can be followed below.

Assay [1] can be described thus: Nuclear factor erythroid 2-related factor 2/antioxidant responsive element (Nrf2/ARE) small molecule agonists: qHTS cell viability counter screen in human keratinocytes (AID 1919968; active = well fitted curve in the direction sought with a large enough effect in the repeat runs; an effect the other way counts as inactive or inconclusive; also: nearly all actives have a fitted effect of over 55% in size). An outline of the steps: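 Cytotoxicity was multiplexed with the Nrf2/ARE luciferase assay in the same wells. Stably transfected HaCaT keratinocytes were treated with test compounds for 23 h at 37 C. Cell viability was then measured by CellTiter-Fluor fluorescence.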
In general terms: Quantitative high-throughput screening tests each substance at several concentrations.

The nature of assay [2]: Nuclear factor erythroid 2-related factor 2/antioxidant responsive element (Nrf2/ARE) small molecule agonists: luciferase reporter gene qHTS assay in human keratinocytes (AID 1919969). Also: nearly all actives have a fitted effect of over 35% in size.
In assay [3] the target is Gonadotropin-releasing hormone receptor (Homo sapiens) (UniProt P30968). Kind of assay: Human gonadotropin-releasing hormone receptor (GnRHR) small molecule agonists, calcium flux assay in GnRHR-HEK293 cells (AID 1920063). Also: nearly all actives have a fitted effect of over 35% in size. The gist of the method:
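Agonist activity was measured as intracellular calcium flux in HEK293 cells engineered to stably express human GnRHR. After dye loading for 1 hour at 37 C, compounds in DMSO were added and fluorescence was followed for 3 minutes.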
In general terms: Calcium flux is commonly read through the fluorescence of an indicator in the cells.

The target in assay [4] is KiSS-1 receptor (Homo sapiens) (UniProt Q969F8). Nature of the assay: Human kisspeptin (KISS1R) small molecule agonists, calcium flux assay in KISS1R-HEK293 cells (AID 1920064; active = well fitted curve in the direction sought with a large enough effect in the repeat runs; an effect the other way counts as inactive or inconclusive). The gist of the method: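 Agonist activity is monitored as intracellular calcium rise in engineered HEK293 cells carrying human KISS1R. Cells are dye-loaded for 1 h at 37 C before compound addition, and fluorescence is recorded for 3 min.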
KiSS-1 receptor (Homo sapiens), sequence (Q969F8 whole entry, looked up): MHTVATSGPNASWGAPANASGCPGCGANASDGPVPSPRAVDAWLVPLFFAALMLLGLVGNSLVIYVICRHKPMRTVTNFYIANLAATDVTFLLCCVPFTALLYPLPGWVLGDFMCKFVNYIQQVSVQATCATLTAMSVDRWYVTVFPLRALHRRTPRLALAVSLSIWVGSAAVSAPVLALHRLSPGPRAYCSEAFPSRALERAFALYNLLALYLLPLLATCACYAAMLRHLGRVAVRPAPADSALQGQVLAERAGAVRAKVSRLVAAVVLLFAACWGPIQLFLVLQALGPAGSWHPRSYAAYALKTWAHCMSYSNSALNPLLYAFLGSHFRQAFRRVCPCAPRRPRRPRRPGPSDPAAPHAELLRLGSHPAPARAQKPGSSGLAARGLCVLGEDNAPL

A short description of assay [5]: G protein-coupled receptor (GPCR) small molecule agonists, calcium flux assay: HEK293 wild type cell line counter screen (AID 1920065). The gist of the method: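 Seed cells, incubate 18 h (37 C, 5% CO2); add calcium dye, 1 h at 37 C; pin-transfer compounds, ATP control or DMSO; read fluorescence 480/540 nm each second for 3 min.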
The nature of assay [6]: p53 small molecule agonists, cell-based qHTS assay with human liver microsomes (AID 1963577). An outline of the steps:
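Cells carrying a p53-responsive bla reporter were rested 5 h (37 C, 5% CO2) before compound transfer. Human liver microsomes plus NADPH, 0.5 mg/mL final apiece, supplied metabolism during the 16 h 37 C exposure.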

The nature of assay [7]: p53 small molecule agonists, cell-based qHTS assay with rat liver microsomes (AID 1963578). The gist of the method:
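Fluorescence from a beta-lactamase reporter under a p53 response element was measured after cells had been incubated 16 h at 37 C with test compound and rat liver microsomes plus NADPH (0.5 mg/mL final each).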

Assay [8] in a line: p53 small molecule agonists, cell-based qHTS assay with human liver microsomes: qHTS cell viability counter screen (AID 1963579). Also: nearly all actives have a fitted effect of over 45% in size. An outline of the steps:
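Seed p53RE-bla cells at 4,000 per well; incubate 5 h at 37 C; add compound, human liver microsomes and NADPH; incubate 16 h at 37 C; add CellTiter-Glo; after 30 min at room temperature, read luminescence.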

A short description of assay [9]: p53 small molecule agonists, cell-based qHTS assay with rat liver microsomes: qHTS cell viability counter screen (AID 1963580). Also: nearly all actives have a fitted effect of over 45% in size. The gist of the method:
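Luminescent ATP readout (CellTiter-Glo, 30 min at room temperature) reports viability of p53RE-bla HCT-116 cells after 16 h at 37 C with test compounds under metabolic activation by rat liver microsomes and NADPH at 0.5 mg/mL final each.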

Assay [10] in a line: p53 small molecule agonists, cell-based qHTS assay: qHTS cell viability counter screen (AID 1963581). Also: nearly all actives have a fitted effect of over 45% in size. The gist of the method:
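Viability was counter-screened in parallel with the p53 agonist reporter by measuring intracellular ATP luminescence in the same HCT-116 p53RE-bla wells after 16 h compound treatment at 37 C.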

Assay [11] is described as follows: p53 small molecule agonists, cell-based qHTS assay (AID 1963582; active = well fitted activation curve with a large enough effect in the signal ratio in the repeat runs, not every such curve was filed as active; the % refers to the signal ratio). The gist of the method: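 Cells carrying a p53-responsive bla reporter are treated with test compounds for 16 h at 37 C; beta-lactamase activity is then detected with LiveBLAzer B/G FRET substrate after 2 h at room temperature.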
The target of assay [12] is 5-hydroxytryptamine receptor 2A (Homo sapiens) (UniProt P28223). Kind of assay: 5-hydroxytryptamine receptor 2A (HTR2A) small molecule agonists, cell-based qHTS assay (AID 1963587). Also: nearly all actives have a fitted effect of over 30% in size. Also: potency is read from the fitted curve at half-maximal effect. The gist of the method: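 HTR2A-CHO cells, plated 18 h at 37 C/5% CO2, dye-loaded 1 h at 37 C; compounds in DMSO added by pin tool (agonist mode). Intracellular calcium flux read as kinetic fluorescence on FDSS over 2 min at 1 s intervals.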
5-hydroxytryptamine receptor 2A (Homo sapiens), sequence (P28223 whole entry, looked up): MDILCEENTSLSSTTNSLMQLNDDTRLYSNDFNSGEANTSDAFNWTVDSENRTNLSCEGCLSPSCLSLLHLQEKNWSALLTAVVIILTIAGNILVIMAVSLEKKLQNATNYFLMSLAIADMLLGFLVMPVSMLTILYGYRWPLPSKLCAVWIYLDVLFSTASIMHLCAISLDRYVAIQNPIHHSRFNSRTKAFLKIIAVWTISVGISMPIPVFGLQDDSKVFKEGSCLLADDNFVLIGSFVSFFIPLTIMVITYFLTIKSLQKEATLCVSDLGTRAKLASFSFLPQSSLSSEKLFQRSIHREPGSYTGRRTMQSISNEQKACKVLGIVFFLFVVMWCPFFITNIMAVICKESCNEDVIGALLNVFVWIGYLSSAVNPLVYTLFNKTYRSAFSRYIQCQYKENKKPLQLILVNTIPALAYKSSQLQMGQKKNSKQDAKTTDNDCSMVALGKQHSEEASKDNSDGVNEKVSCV

Assay [13] concerns the target Muscarinic acetylcholine receptor M1 (Homo sapiens) (UniProt P11229). Nature of the assay: Cholinergic receptor muscarinic 1 (CHRM1) small molecule antagonists, cell-based qHTS assay (AID 1963588). Also: nearly all actives have a fitted effect of over 40% in size. The gist of the method: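 Compounds were tested at 15 concentrations in three independent runs. Dye-loaded CHRM1-CHO cells were exposed 5 min at room temperature before stimulation by acetylcholine added at 50nM. Intracellular calcium was read kinetically on FDSS for 3 min.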

For assay [14] the target is unchanged. Nature of the assay: Cholinergic receptor muscarinic 1 (CHRM1) small molecule agonists, cell-based qHTS assay (AID 1963589). Also: nearly all actives have a fitted effect of over 35% in size. An outline of the steps:
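Cells were plated and incubated 18 h at 37 C/5% CO2, loaded with calcium dye for 1 h at 37 C, then treated with compounds in DMSO. Fluorescence was recorded kinetically at 1 sec intervals.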

Assay [15] can be described thus: cAMP Responsive Elements (CRE) small molecule agonists, cell-based qHTS assay (AID 1963590). An outline of the steps:
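Cells carrying a CRE-driven beta-lactamase reporter (HEK 293T) are seeded, incubated overnight (18 h), and treated with test compounds for 3 h at 37 C; reporter activity is then detected with a FRET substrate after 2 h at room temperature.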

A short description of assay [16]: cAMP Responsive Elements (CRE) small molecule antagonists, cell-based qHTS assay (AID 1963591; active = well fitted inhibition curve with a large enough effect in the signal ratio in the repeat runs, not every such curve was filed as active; the % refers to the signal ratio). The gist of the method: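 Cells (CRE-bla HEK 293T, DMEM with 10% dialyzed FBS and 25 mM HEPES) are seeded and incubated 18 h. Compounds are added with NKH477 agonist at 0.25 uM final for 3 h, then FRET substrate for 2 h.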
Assay [17] has as its target Beta-2 adrenergic receptor (Homo sapiens) (UniProt P07550). Kind of assay: Adrenergic beta2 receptor (ADRB2) small molecule antagonists, cell-based qHTS assay (AID 1963592). Also: series mostly up to about 92 µM; nearly all actives have a fitted effect of over 50% in size. The gist of the method: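 Assay format: CHO-ADRB2 cells, 18-20hr seeding at 37C/5% CO2, then compound plus 1nM isoproterenol agonist mix for 0.5hr RT. Homogeneous time-resolved fluorescence cAMP detection after 1hr, expressed as 665/615 nm ratio.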

Assay [18] concerns the target D(2) dopamine receptor (Homo sapiens) (UniProt P14416). Kind of assay: Dopamine D2 receptor (DRD2) small molecule agonists, cell-based qHTS assay (AID 1963594). Also: nearly all actives have a fitted effect of over 35% in size. The gist of the method:
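HEK293 cells stably expressing DRD2 were cultured 24 h at 37 C, then given Ro20-1724 (0.1 mM final) and compounds for 10 min at room temperature. NKH477 (200nM) was then added for 30 min. cAMP was read by HTRF.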

For assay [19], the target named is Beta-2 adrenergic receptor (Homo sapiens) (UniProt P07550). Nature of the assay: Adrenergic beta2 receptor (ADRB2) small molecule agonists, cell-based qHTS assay (AID 1963593).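 Also: CHO cells stably overexpressing human ADRB2.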 The gist of the method: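 CHO cells stably over-expressing ADRB2 were plated overnight at 37C, then dosed with compounds plus a stimulation mix containing 100uM IBMX and 25uM Ro-20-1724 for 0.5hr at room temperature. cAMP was measured by HTRF competition, 1hr.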
Beta-2 adrenergic receptor (Homo sapiens), sequence (P07550 whole entry, looked up): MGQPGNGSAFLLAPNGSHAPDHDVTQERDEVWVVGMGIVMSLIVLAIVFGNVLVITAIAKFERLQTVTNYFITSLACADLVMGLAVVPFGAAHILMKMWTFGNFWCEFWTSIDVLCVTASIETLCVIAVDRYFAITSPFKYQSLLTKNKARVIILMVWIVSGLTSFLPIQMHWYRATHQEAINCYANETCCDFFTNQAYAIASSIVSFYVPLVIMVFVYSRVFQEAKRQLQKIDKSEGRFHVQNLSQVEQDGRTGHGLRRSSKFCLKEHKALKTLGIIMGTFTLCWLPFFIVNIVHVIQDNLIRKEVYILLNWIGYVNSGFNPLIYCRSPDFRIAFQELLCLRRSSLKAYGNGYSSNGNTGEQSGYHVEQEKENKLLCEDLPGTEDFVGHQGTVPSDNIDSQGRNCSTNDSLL

For assay [20], the target named is D(2) dopamine receptor (Homo sapiens) (UniProt P14416). Nature of the assay: Dopamine D2 receptor (DRD2) small molecule antagonists, cell-based qHTS assay (AID 1963595; active = well fitted inhibition curve with a large enough effect in the signal ratio in the repeat runs, with a control signal flat; the % refers to the signal ratio). The gist of the method:
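Antagonist mode in DRD2-HEK293 cells: after compound addition with 0.1 mM Ro20-1724, cells received quinpirole (12 nM) and NKH477 (200 nM) for 30 min at room temperature; HTRF cAMP read after 1 h detection.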

Inconclusive results are not listed. Calls of active or inactive are those of the source. Unless noted, calls follow the shape of the full dose curve.

Muscarinic acetylcholine receptor M1 (Homo sapiens), sequence (P11229 whole entry, looked up): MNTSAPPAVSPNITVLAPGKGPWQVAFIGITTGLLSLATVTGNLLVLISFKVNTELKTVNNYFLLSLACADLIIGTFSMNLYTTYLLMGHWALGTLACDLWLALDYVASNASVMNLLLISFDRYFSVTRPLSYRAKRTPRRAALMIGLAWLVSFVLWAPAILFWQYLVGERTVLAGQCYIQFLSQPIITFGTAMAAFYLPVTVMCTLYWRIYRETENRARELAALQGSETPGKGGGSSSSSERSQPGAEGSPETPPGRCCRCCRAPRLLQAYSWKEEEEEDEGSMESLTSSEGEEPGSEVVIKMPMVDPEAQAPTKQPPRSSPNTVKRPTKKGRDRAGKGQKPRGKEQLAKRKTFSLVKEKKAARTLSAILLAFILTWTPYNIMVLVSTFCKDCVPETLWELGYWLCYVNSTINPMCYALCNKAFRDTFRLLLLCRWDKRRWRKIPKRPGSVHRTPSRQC
Gonadotropin-releasing hormone receptor (Homo sapiens), sequence (P30968 whole entry, looked up): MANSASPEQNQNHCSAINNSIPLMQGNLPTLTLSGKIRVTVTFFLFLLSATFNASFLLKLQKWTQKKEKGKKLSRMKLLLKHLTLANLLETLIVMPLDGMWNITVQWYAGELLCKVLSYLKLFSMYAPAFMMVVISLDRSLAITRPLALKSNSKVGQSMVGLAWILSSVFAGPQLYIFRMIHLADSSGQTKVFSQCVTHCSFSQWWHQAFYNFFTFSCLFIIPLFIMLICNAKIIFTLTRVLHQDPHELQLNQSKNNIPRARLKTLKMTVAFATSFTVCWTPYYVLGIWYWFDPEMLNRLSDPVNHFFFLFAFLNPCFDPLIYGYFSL
D(2) dopamine receptor (Homo sapiens), sequence (P14416 whole entry, looked up): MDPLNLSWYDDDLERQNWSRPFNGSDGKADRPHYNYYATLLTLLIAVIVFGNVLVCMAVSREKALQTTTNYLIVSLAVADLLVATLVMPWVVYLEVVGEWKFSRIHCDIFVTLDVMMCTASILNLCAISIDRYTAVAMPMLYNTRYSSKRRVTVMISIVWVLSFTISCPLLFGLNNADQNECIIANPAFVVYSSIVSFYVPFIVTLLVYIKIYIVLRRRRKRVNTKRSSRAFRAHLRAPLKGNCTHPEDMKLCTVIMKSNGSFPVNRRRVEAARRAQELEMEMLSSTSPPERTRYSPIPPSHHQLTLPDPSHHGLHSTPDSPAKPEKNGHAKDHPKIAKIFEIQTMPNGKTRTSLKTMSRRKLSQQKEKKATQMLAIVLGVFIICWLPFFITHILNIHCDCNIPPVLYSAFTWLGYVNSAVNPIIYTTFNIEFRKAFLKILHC

Turning to `Brc1ccc(-c2ccccc2)cc1`, the Potency result in [1], in assay [2], in assay [3], in [6], in assay [7] and in [8] was “inactive” in each case. The Potency result in [9], in assay [10], in assay [11], in [12], in assay [13] and in assay [14] was “inactive” each time. Moreover, the Potency result in assay [15], in assay [16], in assay [17] and in assay [18] was “inactive” throughout. In addition, the outcome in assay [4] and in assay [5] was inactive.
In the case of `CCCCCCCCCCCCCc1ccccc1`, the Potency entry in assay [1], in assay [2], in assay [3], in assay [6], in assay [7] and in assay [8] was “inactive” in each case. In addition, the Potency result in [9], in assay [10], in assay [11], in assay [12], in assay [13] and in assay [14] was “inactive” in each case. In addition, the Potency result in [15], in assay [16], in [17], in [19], in [18] and in assay [20] was “inactive” each time. In addition, the result in [4] and in [5] was inactive.
Regarding `CCCCCCCC/C=C\CCCCCCCCN`, the Potency entry in assay [1], in assay [2], in assay [3], in assay [6], in [7] and in [8] was “inactive” in each case. Besides, the Potency entry in assay [9], in assay [10], in [11], in assay [13], in assay [14] and in assay [15] was “inactive” throughout. For the same compound, the Potency result in assay [16], in [17] and in [20] was “inactive” throughout. Further, the outcome in assay [4] and in assay [5] was inactive. The Potency in assay [12] is 21.3 µM (active).
For `O=[N+]([O-])c1cccc(S(=O)(=O)NCCNS(=O)(=O)c2cccc([N+](=O)[O-])c2)c1`, the Potency result in assay [1], in [2], in assay [3], in [6], in [7] and in [8] was “inactive” in each case. Also, the Potency result in assay [9], in assay [10], in assay [11], in assay [12], in [13] and in [14] was “inactive” each time. Besides, the Potency entry in assay [16], in assay [17], in [19] and in assay [18] was “inactive” throughout. Further, the outcome in assay [4] and in assay [5] was inactive.
As for `CC(=O)CC(C)C`, the Potency result in assay [1], in assay [2], in assay [3], in assay [6], in assay [7] and in assay [8] was “inactive” throughout. Also, the Potency entry in [9], in assay [10], in assay [11], in assay [12], in [13] and in [14] was “inactive” throughout. For the same compound, the Potency result in [15], in assay [16], in assay [17], in assay [19], in assay [18] and in assay [20] was “inactive” each time. Besides, the outcome in [4] and in assay [5] was inactive.
In the case of `CC1(N)CCC(C(C)(C)N)CC1` (configuration not stated), the Potency result in assay [1], in [2], in assay [3], in [6], in [7] and in assay [8] was “inactive” in each case. Also, the Potency entry in assay [9], in assay [10], in assay [11], in [12], in [13] and in assay [14] was “inactive” in each case. In addition, the Potency entry in assay [15], in assay [16], in assay [17] and in assay [20] was “inactive” in each case. For the same compound, the outcome in assay [4] and in assay [5] was inactive.
`Cc1cc(NC(=O)C2=C(O)c3ccccc3S(=O)(=O)N2C)no1`: the Potency entry in [1], in assay [2], in [3], in assay [6], in [7] and in assay [8] was “inactive” each time. Further, the Potency entry in [9], in [10], in assay [11], in assay [12], in assay [13] and in assay [14] was “inactive” each time. In addition, the Potency entry in assay [15], in assay [16], in assay [17], in assay [19], in assay [18] and in assay [20] was “inactive” throughout. Moreover, the outcome in assay [4] and in [5] was inactive.
